Data on 40 compounds can be found in PubChem BioAssay.

By viability is commonly meant a read-out of living cells in per cent, often relative to untreated cells.

Molecules are shown by their SMILES.

This assay in a line: MRP1 drug-resistance reversers in H69AR cells – cell-based, doxorubicin co-treatment, pilot screen (AID 601). The following applies: H69AR cells, CellTiter-Glo, 72 h; compound alone cytotoxicity; at 10 µM. Background: Cellular ATP, detected with luciferase, serves as a proxy for viable cell number.
Consider `Cc1ccc(-c2nnn(CC(=O)N(CC(=O)NC3CCCCC3)c3cnc4ccccc4c3)n2)o1`, for which the viability stood at 96.5%.

Consider `COCc1nnc(NC(=O)CCCOc2ccccc2)s1`, for which the viability was found to be 98.5%.

Turning to `CCc1cc2ccc(C)cc2nc1SCC(=O)N1CCN(C(=O)c2ccco2)CC1`, the viability turned out to be 64.5%.

On to `NC(=O)NC(c1ccccc1)c1ccccc1F` (stereo not given), for which the viability was 105%.

Consider `CC(C)c1nnc(SCC(=O)NCc2ccco2)n1C`, for which the viability was 79.6%.

Consider `Cn1c(=O)c2c(nc(NCCCO)n2C/C=C/c2ccccc2)n(C)c1=O`, for which the viability is 83.2%.

With `O=C(Nc1c(-c2ccccc2)nc2ccccn12)c1ccco1`, the viability was 103%.

For the compound `Nc1nc(N2C(=O)C3CC=CCC3C2=O)nn1-c1ccccc1` (stereo not given), the viability was 98.7%.

In the case of `COc1ccc(C(=O)NCc2nnc(SCC(=O)Nc3cc(C)cc(C)c3)o2)cc1OC`, the viability was 89.3%.

With `c1coc(Cn2nnnc2CN2CCN(C3CCCC3)CC2)c1`, the viability turned out to be 93.2%.

Consider `O=C(C1CCN(c2nnnn2-c2ccccc2)CC1)N1CCN(c2ccccc2)CC1`, for which the viability came to 79%.

On to `COC(=O)c1ccc(CNC(=O)COc2ccccc2Br)o1`, for which the viability was found to be 103%.

As to `CCOC(=O)C1CCCN(c2c(NCc3ccco3)c(=O)c2=O)C1` (stereo not given), the viability was found to be 94.3%.

`CC1(C)NC(=O)N(CC(O)CN(Cc2ccccc2)Cc2ccccc2)C1=O` (stereo not given): the viability is 92.6%.

`O=C1c2ccccc2C(O)(Cc2ccccc2)N1Cc1ccco1` (stereo not given): the viability worked out at 95.7%.

Regarding `Cc1onc(-c2ccccc2)c1C(N)=O`, the viability is 100%.

Take `CCC1(CC)NC(=O)NC1=O`: the viability turned out to be 105%.

For the compound `Cc1ccc2[nH]c3c(c2c1)CCc1cn[nH]c1-3`, the viability was 38.4%.

Turning to `COc1ccc(C(=O)Nn2c(C3CCC3)nc3ccccc3c2=O)c(OC)c1`, the viability came out at 111%.

For the compound `CCOC(=O)CSc1nnc(CCc2nc3ccccc3[nH]2)n1C`, the viability is 102%.

With `COC(=O)c1[nH]c2cc(OC)ccc2c1NC(=O)CCN1CCCCC1`, the viability is 98.2%.

On to `Nc1nnc(C(=O)c2ccccc2N)s1`, for which the viability was found to be 96.3%.

As for `CCn1c(C(=O)OC)cc2c1ccn2-c1ccc(F)cc1`, the viability came to 83%.

Take `CC(C)C(NC(=O)c1ccco1)C(=O)NCC(c1ccco1)N1CCCCC1` (stereo not given): the viability was 93.9%.

Consider `Cc1cc2ccccn2c1C(=O)c1ccncc1`, for which the viability came out at 87.9%.

As for `CCCCc1c(O)nc(SCCN(C)C)n(-c2ccccc2)c1=O`, the viability worked out at 102%.

For `COc1ccccc1N1CCN(c2nc3ccccc3nc2C(C#N)C(=O)OC(C)C)CC1` (stereo not given), the viability amounted to 80.3%.

As to `CC1CCN(Cc2ccc(-c3nn[nH]n3)cc2)CC1`, the viability is 95%.

Regarding `CCCCCc1c(C)nc(N2CCc3ccccc32)[nH]c1=O`, the viability worked out at 94.6%.

With `COc1cccc(-n2c(SC3CCOC3=O)nc3ccccc3c2=O)c1` (stereo not given), the viability stood at 94.4%.

As to `O=C(Nc1ccccc1C(=O)N1CCCCCC1)c1cccc(S(=O)(=O)N2CCOCC2)c1`, the viability came to 95.5%.

As to `COc1cc(OC)cc(C(=O)NCCN2CCOCC2)c1`, the viability was found to be 94.1%.

For the compound `Cc1ccc(C)c(NC(=O)CC(NCCCN2CCOCC2)C(=O)O)c1` (stereo not given), the viability stood at 88.3%.

Consider `O=C(CN(C(=O)CCC(=O)Nc1nccs1)c1ccccc1F)NCC1CCCO1` (stereo not given), for which the viability was determined as 100%.

In the case of `CCOC(=O)N1CCN(C(=O)CSc2nnc(-c3cc(OC)cc(OC)c3)o2)CC1`, the viability stood at 85.7%.

For the compound `Cc1ccc2nc(NC(=O)C3CCCN(S(=O)(=O)c4cnc[nH]4)C3)sc2c1` (stereo not given), the viability is 81.9%.

Turning to `C=Cn1nc(C)c2ccccc2c1=O`, the viability was 90.1%.

Regarding `CCC(C)(C(=O)NC1CCCC1)N(C(=O)c1cnccn1)c1c(C)n(C)n(-c2ccccc2)c1=O` (stereo not given), the viability is 91.4%.

In the case of `Cc1ccc(NC(=O)C2CCCN(S(=O)(=O)c3cnc[nH]3)C2)c(Br)c1` (stereo not given), the viability worked out at 101%.

On to `CC(=O)Nn1c(C)nnc1-n1nc(C)cc1C`, for which the viability came out at 97.8%.
